Measurements published in ChEMBL document CHEMBL3433997, “St. Jude Leishmania screening dataset” (2016).

Experiments:
Assay type in all cases: functional
[1] = target: Solute carrier family 2, facilitated glucose transporter member 1 (Homo sapiens) (UniProt P11166); assay: ST_JUDE_LEISH: Cytotoxicity at 2uM final concentration against transgenic Leishmania Mexicana promastigotes LmGLUT1 that are glucose transport deficient and complemented with the human glucose transporter GLUT1. Activity is measured by DNA content using SYBR green in vitro
[2] = target: Hexose transporter 1 (Plasmodium falciparum) (UniProt O97467); assay: ST_JUDE_LEISH: Cytotoxicity at 2uM final concentration against transgenic Leishmania Mexicana promastigotes LmPfHT that are glucose transport deficient and complemented with the Plasmodium falciparum hexose transporter. Activity is measured by DNA content using SYBR green in vitro
[3] = target: Glucose transporter (Leishmania mexicana) (UniProt O61059); assay: ST_JUDE_LEISH: Cytotoxicity at 2uM final concentration against transgenic Leishmania Mexicana promastigotes LmGT2 that are glucose transport deficient and complemented with the L. Mexicana glucose transporter 2. Activity is measured by DNA content using SYBR green in vitro

Solute carrier family 2, facilitated glucose transporter member 1 (Homo sapiens), sequence (P11166 whole entry): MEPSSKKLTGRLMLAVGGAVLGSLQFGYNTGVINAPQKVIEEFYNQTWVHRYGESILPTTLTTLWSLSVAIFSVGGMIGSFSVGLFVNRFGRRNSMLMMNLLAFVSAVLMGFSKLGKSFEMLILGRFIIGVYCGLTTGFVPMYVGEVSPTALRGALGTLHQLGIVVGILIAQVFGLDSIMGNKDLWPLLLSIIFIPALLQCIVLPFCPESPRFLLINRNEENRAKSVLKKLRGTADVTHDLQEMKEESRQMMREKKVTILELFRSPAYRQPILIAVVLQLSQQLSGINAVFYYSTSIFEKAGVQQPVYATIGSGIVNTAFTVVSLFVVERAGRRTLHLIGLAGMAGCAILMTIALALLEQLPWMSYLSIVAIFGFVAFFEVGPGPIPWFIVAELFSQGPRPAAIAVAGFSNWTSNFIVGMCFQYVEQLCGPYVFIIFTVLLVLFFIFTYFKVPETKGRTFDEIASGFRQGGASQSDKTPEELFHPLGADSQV

Compound: Cc1ccc(CNC(=O)[C@H](CCCN)Nc2nc(NCC3CCCCC3)ncc2C)cc1
- inhibition [1]: 3.55%
- inhibition [2]: 2.8%
- inhibition [3]: 2.97%

Compound: CC1CC(C)CN(CC(O)CNC(=O)Nc2ccc(Br)cc2)C1 (stereo unspecified)
- inhibition [1]: 6.62%
- inhibition [2]: 5.27%
- inhibition [3]: 3.33%

Compound: CCCCCCc1c(C)nc2cc(OC)ccc2c1O
- inhibition [1]: 3.2%
- inhibition [2]: 5.49%
- inhibition [3]: 2.87%

Compound: Cc1cccc2nc(-c3ccc(-c4ccc(CN5CCCC(N)C5)cc4)s3)[nH]c12 (stereo unspecified)
- inhibition [1]: 0.2%
- inhibition [2]: 0.06%
- inhibition [3]: 0.74%

Compound: Cn1cncc1C(=O)Nc1cccc(-c2ccc(-c3nc4cc(F)ccc4[nH]3)cc2)c1
- inhibition [1]: 0%
- inhibition [2]: -0.68%
- inhibition [3]: 3.3%

Compound: COC(=O)c1ccc2nc(-c3ccc(/C=C/C(=O)NCc4ccc(Cl)c(Cl)c4)cc3)[nH]c2c1
- inhibition [1]: 3.11%
- inhibition [2]: 0.43%
- inhibition [3]: 4.71%

Compound: CN(C)CCCN1CCN(Cc2ccc(-c3ccc(-c4nc5ccccc5[nH]4)s3)cc2)CC1
- inhibition [1]: 11.2%
- inhibition [2]: 8.38%
- inhibition [3]: 12.1%

Compound: CCCCCc1cnc2nc(N)nc(N)c2c1C
- inhibition [1]: 13.6%
- inhibition [2]: 13.5%
- inhibition [3]: 12.4%

Compound: O=C(Cn1c(CCc2cccc(F)c2F)nc(=O)c2ccccc21)N(CCN1CCCC1)Cc1ccc(-c2ccc(C(F)(F)F)cc2)cc1
- inhibition [1]: 0.45%
- inhibition [2]: 0.38%
- inhibition [3]: -4.3%

Compound: c1cc(CNC2CCN(CC3CCCCC3)CC2)cc(-n2ccnc2)c1
- inhibition [1]: -0.57%
- inhibition [2]: -0.48%
- inhibition [3]: 1.45%

Compound: CCn1ccc2c(N3CCCC3=O)cc(C(=O)N[C@@H](Cc3ccccc3)[C@H](O)CNC(C)(C)CCCC(C)C)cc21
- inhibition [1]: 0%
- inhibition [2]: 0.39%
- inhibition [3]: 0.34%

Compound: CCc1c(CCNCCCCCCNCCc2ccc(OC)cc2)ccc(OC)c1OC
- inhibition [1]: 5.63%
- inhibition [2]: 5.5%
- inhibition [3]: 5.8%
